Results taken from PubChem BioAssay (Tox21).
Results filed as inconclusive are left out. Calls of active or inactive are those of the source. Unless noted, calls follow the shape of the full dose curve.

What was measured:
[1] = Nuclear factor erythroid 2-related factor 2/antioxidant responsive element (Nrf2/ARE) small molecule agonists: qHTS cell viability counter screen in human keratinocytes (AID 1919968; active = well fitted curve in the direction sought with a large enough effect in the repeat runs; an effect the other way counts as inactive or inconclusive; also: nearly all actives have a fitted effect of over 55% in size; also: potency is read from the fitted curve at half-maximal effect)
In short: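 HaCaT ARE reporter line, 1,500 cells/well; 5 h settle, 37 C/5% CO2; cpd in DMSO pinned; 23 h exposure; CellTiter-Fluor, 1 h; fluorescence.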

[2] = Nuclear factor erythroid 2-related factor 2/antioxidant responsive element (Nrf2/ARE) small molecule agonists: luciferase reporter gene qHTS assay in human keratinocytes (AID 1919969); also: nearly all actives have a fitted effect of over 35% in size
[3] = target: Gonadotropin-releasing hormone receptor (Homo sapiens) (UniProt P30968); assay: Human gonadotropin-releasing hormone receptor (GnRHR) small molecule agonists, calcium flux assay in GnRHR-HEK293 cells (AID 1920063); also: nearly all actives have a fitted effect of over 35% in size
In short: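 GnRHR-HEK293, 1500 cells/well, 18 h 37 C/5% CO2; Ca dye 1 h 37 C; cpd pinned (DMSO), agonist mode; kinetic FL 480/540, 3 min, 1 s reads; 15 conc, n=3.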

[4] = target: KiSS-1 receptor (Homo sapiens) (UniProt Q969F8); assay: Human kisspeptin (KISS1R) small molecule agonists, calcium flux assay in KISS1R-HEK293 cells (AID 1920064; active = well fitted curve in the direction sought with a large enough effect in the repeat runs; an effect the other way counts as inactive or inconclusive)
In short: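 Stable human KISS1R HEK293 line; 18 h plating, 37 C/5% CO2; calcium dye 1 h 37 C; compound pin transfer; kinetic fluorescence Ex/Em 480/540, 3 min.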

[5] = p53 small molecule agonists, cell-based qHTS assay with human liver microsomes (AID 1963577);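 also: p53 response element beta-lactamase reporter cells with liver microsomes plus NADPH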
In short: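 Steps: plate p53RE-bla cells, incubate 5 h at 37 C; add compound in DMSO; add microsomes (0.5 mg/mL final) and NADPH (0.5 mg/mL final); incubate 16 h at 37 C; add LiveBLAzer, 2 h RT; read fluorescence.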

[6] = p53 small molecule agonists, cell-based qHTS assay with rat liver microsomes (AID 1963578)
In short: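 Metabolic activation is supplied by rat liver microsomes with NADPH (each 0.5 mg/mL final). p53RE-bla cells incubate with compound 16 h at 37 C; reporter activity is measured by LiveBLAzer fluorescence.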

[7] = p53 small molecule agonists, cell-based qHTS assay with human liver microsomes: qHTS cell viability counter screen (AID 1963579); also: nearly all actives have a fitted effect of over 45% in size
In short: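 After the 460/530 nm beta-lactamase read, CellTiter-Glo was added to the same wells and luminescence measured after 30 min at room temperature, giving viability of p53RE-bla cells treated 16 h with compounds plus microsomes and NADPH.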

[8] = p53 small molecule agonists, cell-based qHTS assay: qHTS cell viability counter screen (AID 1963581); also: nearly all actives have a fitted effect of over 45% in size; also: potency is read from the fitted curve at half-maximal effect
In short: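 HCT-116 p53RE-bla cells, 4,000/well, plated 5 h before compound pin transfer; 16 h at 37 C; bla substrate 2 h RT; then CellTiter-Glo, 30 min RT, luminescence.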

[9] = p53 small molecule agonists, cell-based qHTS assay (AID 1963582; active = well fitted activation curve with a large enough effect in the signal ratio in the repeat runs, not every such curve was filed as active; the % refers to the signal ratio)
In short: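 Reporter line: p53RE-bla. Pre-incubation 5 h, 37 C, 5% CO2; compound (DMSO, pin tool) 16 h, 37 C; B/G FRET substrate 2 h RT; fluorescence intensity read.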

[10] = target: 5-hydroxytryptamine receptor 2A (Homo sapiens) (UniProt P28223); assay: 5-hydroxytryptamine receptor 2A (HTR2A) small molecule antagonists, cell-based qHTS assay (AID 1963586); also: nearly all actives have a fitted effect of over 45% in size
In short: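 Antagonist-mode intracellular calcium assay: DOI (4 nM) added after 5 min compound pre-incubation at room temperature to dye-loaded HTR2A-CHO cells. Fluorescence followed for 3 min, sampled every second.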

[11] = target: 5-hydroxytryptamine receptor 2A (Homo sapiens) (UniProt P28223); assay: 5-hydroxytryptamine receptor 2A (HTR2A) small molecule agonists, cell-based qHTS assay (AID 1963587); also: nearly all actives have a fitted effect of over 30% in size; also: potency is read from the fitted curve at half-maximal effect
In short: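 Kinetic calcium-flux fluorescence (2 min, 1 sec intervals) after compound addition in agonist mode. HTR2A-CHO cells were cultured 18 h, then dye-loaded 1 h at 37 C.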

[12] = target: Muscarinic acetylcholine receptor M1 (Homo sapiens) (UniProt P11229); assay: Cholinergic receptor muscarinic 1 (CHRM1) small molecule agonists, cell-based qHTS assay (AID 1963589); also: nearly all actives have a fitted effect of over 35% in size
In short: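 Human M1 in stable CHO line; 18 h plating, 1 h dye load 37 C; cpd added (agonist mode); Ca2+ fluorescence kinetic read, 1 s intervals; 15 conc, 3 runs.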

[13] = cAMP Responsive Elements (CRE) small molecule agonists, cell-based qHTS assay (AID 1963590)
In short: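 HEK 293T CRE-bla, 2,000 cells/well, 18 h preincubation 37 C/5% CO2; cpds (DMSO) pinned, 3 h; LiveBLAzer B/G FRET substrate, 2 h RT.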

[14] = cAMP Responsive Elements (CRE) small molecule antagonists, cell-based qHTS assay (AID 1963591; active = well fitted inhibition curve with a large enough effect in the signal ratio in the repeat runs, not every such curve was filed as active; the % refers to the signal ratio)
In short: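 Beta-lactamase reporter read by FRET substrate (LiveBLAzer B/G) after 2 h at room temperature. CRE-bla HEK293T cells had received compound plus 0.25 uM (final) NKH477 for 3 h at 37 °C.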

[15] = target: Beta-2 adrenergic receptor (Homo sapiens) (UniProt P07550); assay: Adrenergic beta2 receptor (ADRB2) small molecule antagonists, cell-based qHTS assay (AID 1963592); also: nearly all actives have a fitted effect of over 50% in size; also: potency is read from the fitted curve at half-maximal effect; as to activity change, negative = inhibition: series mostly up to about 92 µM
In short: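 Cells (CHO, stable ADRB2 overexpression) incubated 18-20hr at 37C; compounds added from DMSO; agonist mix (1nM isoproterenol, 100uM IBMX, 25uM Ro-20-1724) added; 0.5hr RT; d2-cAMP and anti-cAMP-cryptate added; 1hr RT; 665/615 nm read.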

[16] = target: D(2) dopamine receptor (Homo sapiens) (UniProt P14416); assay: Dopamine D2 receptor (DRD2) small molecule agonists, cell-based qHTS assay (AID 1963594); also: nearly all actives have a fitted effect of over 35% in size
In short: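 cAMP accumulation in DRD2-HEK293 cells measured by HTRF after 1 h detection; compounds added 10 min before NKH477 (200nM […]) forskolin-analogue stimulation, 30 min at room temperature, with Ro20-1724 present at 0.1 mM final.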

[17] = p53 small molecule agonists, cell-based qHTS assay with rat liver microsomes: qHTS cell viability counter screen (AID 1963580); also: nearly all actives have a fitted effect of over 45% in size
In short: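 HCT-116 p53RE-bla, 4,000 cells/well, 5 h pre-incubation; cpd + rat liver microsomes 0.5 mg/mL + NADPH 0.5 mg/mL (final); 16 h, 37 C; CellTiter-Glo, 30 min RT; luminescence.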

[18] = target: Muscarinic acetylcholine receptor M1 (Homo sapiens) (UniProt P11229); assay: Cholinergic receptor muscarinic 1 (CHRM1) small molecule antagonists, cell-based qHTS assay (AID 1963588); also: nearly all actives have a fitted effect of over 40% in size
In short: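 CHRM1-CHO calcium-flux assay, antagonist mode. Cells were seeded 18 h, dye-loaded 1 h at 37 C and given compound for 5 min at RT, then acetylcholine was added at 50nM. FDSS fluorescence was read 3 min; 15 concentrations, three runs.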

[19] = target: Beta-2 adrenergic receptor (Homo sapiens) (UniProt P07550); assay: Adrenergic beta2 receptor (ADRB2) small molecule agonists, cell-based qHTS assay (AID 1963593);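 also: CHO cells stably overexpressing human ADRB2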
In short: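 CHO cells stably over-expressing ADRB2 were plated overnight at 37C, then dosed with compounds plus a stimulation mix containing 100uM IBMX and 25uM Ro-20-1724 for 0.5hr at room temperature. cAMP was measured by HTRF competition, 1hr.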

[20] = target: D(2) dopamine receptor (Homo sapiens) (UniProt P14416); assay: Dopamine D2 receptor (DRD2) small molecule antagonists, cell-based qHTS assay (AID 1963595; active = well fitted inhibition curve with a large enough effect in the signal ratio in the repeat runs, with a control signal flat; the % refers to the signal ratio; also: potency is read from the fitted curve at half-maximal effect)
In short: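 In this cell-based antagonist screen, compounds act for 10 min at room temperature before a 30 min challenge with 12 nM quinpirole and 200 nM NKH477. cAMP is quantified by HTRF competition in DRD2-HEK293 cells containing 0.1 mM Ro20-1724.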
% is scaled to controls: 0 for no effect and ±100 for the full control effect.

Muscarinic acetylcholine receptor M1 (Homo sapiens), sequence (P11229 whole entry, looked up): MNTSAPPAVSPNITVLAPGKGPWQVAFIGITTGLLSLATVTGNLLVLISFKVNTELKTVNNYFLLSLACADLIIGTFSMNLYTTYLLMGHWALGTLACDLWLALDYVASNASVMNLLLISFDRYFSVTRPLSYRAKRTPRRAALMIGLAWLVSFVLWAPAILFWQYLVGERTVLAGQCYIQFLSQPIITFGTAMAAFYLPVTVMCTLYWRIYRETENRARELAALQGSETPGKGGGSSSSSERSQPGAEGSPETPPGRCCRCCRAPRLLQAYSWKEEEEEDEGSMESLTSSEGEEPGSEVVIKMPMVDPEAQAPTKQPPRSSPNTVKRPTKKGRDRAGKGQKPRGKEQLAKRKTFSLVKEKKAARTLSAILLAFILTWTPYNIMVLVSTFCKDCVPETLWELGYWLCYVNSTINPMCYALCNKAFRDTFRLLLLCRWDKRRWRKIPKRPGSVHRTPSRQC
Gonadotropin-releasing hormone receptor (Homo sapiens), sequence (P30968 whole entry, looked up): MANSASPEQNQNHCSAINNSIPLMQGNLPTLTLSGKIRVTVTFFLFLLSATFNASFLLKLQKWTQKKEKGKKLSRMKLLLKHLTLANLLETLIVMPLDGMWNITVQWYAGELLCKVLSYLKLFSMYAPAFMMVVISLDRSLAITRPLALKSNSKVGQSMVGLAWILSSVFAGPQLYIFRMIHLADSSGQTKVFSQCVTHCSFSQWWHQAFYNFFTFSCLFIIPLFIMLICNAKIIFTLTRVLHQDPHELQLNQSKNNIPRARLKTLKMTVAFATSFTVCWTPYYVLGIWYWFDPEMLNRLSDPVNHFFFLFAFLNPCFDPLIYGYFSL
5-hydroxytryptamine receptor 2A (Homo sapiens), sequence (P28223 whole entry, looked up): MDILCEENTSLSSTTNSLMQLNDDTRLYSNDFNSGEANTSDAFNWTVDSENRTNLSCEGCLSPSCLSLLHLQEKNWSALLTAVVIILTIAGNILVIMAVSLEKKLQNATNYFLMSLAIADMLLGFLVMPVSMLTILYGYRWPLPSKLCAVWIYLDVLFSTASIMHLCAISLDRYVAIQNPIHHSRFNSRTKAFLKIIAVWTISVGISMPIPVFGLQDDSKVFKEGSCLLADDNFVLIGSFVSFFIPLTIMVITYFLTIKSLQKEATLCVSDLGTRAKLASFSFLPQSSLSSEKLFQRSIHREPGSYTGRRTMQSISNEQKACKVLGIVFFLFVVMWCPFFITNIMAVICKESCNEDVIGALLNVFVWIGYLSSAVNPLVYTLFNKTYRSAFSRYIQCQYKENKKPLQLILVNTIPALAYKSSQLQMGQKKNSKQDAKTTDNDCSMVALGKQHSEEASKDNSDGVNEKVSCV
KiSS-1 receptor (Homo sapiens), sequence (Q969F8 whole entry, looked up): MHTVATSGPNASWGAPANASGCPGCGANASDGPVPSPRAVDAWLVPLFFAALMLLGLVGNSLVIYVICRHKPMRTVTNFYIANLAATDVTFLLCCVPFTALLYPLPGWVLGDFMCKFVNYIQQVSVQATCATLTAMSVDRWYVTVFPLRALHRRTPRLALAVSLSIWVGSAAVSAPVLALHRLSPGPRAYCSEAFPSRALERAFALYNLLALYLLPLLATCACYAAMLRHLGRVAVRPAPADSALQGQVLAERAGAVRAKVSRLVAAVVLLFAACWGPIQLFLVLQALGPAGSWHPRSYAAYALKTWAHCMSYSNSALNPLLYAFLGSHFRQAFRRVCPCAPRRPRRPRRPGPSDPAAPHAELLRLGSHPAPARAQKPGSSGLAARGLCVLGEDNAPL
D(2) dopamine receptor (Homo sapiens), sequence (P14416 whole entry, looked up): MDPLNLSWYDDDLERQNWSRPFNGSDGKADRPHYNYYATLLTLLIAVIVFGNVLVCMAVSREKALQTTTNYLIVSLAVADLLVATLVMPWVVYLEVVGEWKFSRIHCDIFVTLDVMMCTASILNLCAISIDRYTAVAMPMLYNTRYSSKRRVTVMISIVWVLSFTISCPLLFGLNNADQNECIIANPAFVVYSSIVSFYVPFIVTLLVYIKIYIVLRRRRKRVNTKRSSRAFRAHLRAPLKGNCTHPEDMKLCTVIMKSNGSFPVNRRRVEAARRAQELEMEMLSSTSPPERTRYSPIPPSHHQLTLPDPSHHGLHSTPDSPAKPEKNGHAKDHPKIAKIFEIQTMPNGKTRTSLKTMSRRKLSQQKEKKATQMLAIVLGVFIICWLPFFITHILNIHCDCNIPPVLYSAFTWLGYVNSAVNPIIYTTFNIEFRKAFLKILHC
Beta-2 adrenergic receptor (Homo sapiens), sequence (P07550 whole entry, looked up): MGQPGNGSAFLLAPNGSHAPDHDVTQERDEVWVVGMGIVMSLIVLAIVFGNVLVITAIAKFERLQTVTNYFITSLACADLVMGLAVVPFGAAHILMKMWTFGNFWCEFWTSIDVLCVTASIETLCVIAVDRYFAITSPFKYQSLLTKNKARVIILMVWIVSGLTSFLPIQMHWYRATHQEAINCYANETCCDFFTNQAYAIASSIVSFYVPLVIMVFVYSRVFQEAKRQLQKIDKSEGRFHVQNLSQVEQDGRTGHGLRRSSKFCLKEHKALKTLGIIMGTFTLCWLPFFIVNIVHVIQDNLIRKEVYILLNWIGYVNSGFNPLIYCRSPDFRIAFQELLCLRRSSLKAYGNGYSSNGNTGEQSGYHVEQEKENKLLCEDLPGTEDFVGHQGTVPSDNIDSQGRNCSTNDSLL

O=C(/C=C/c1ccccc1)OCCCc1ccccc1
inactive: Potency [1] | Potency [2] | Potency [3] | outcome [4] | Potency [5] | Potency [6] | Potency [7] | Potency [8] | Potency [9] | Potency [10] | Potency [11] | Potency [12] | Potency [13] | Potency [14] | Potency [15] | Potency [16]

C[C@@H]1CC[C@@]2(OC1)O[C@H]1C[C@H]3[C@@H]4CC[C@H]5C[C@@H](O)CC[C@]5(C)[C@H]4CC(=O)[C@]3(C)[C@H]1[C@@H]2C
inactive: activity change, negative = cytotoxicity [1] -14.4% [at 8.39 µM] | activity, positive = activation [2] -0.515% [at 8.39 µM] | activity change [3] -0.98% [at 5.22 µM, active compounds read high] | activation [4] 0.0336% [at 6.97 µM] | activation [5] 1.05% [at 5.99 µM] | activation [6] 0.138% [at 5.99 µM] | activity change, negative = cytotoxicity [17] 5.02% [at 5.99 µM] | activity change, negative = cytotoxicity [8] -10.7% [at 5.99 µM] | activation [9] -0.0756% [at 5.99 µM] | activity, negative = inhibition [10] 89.9% [at 5.62 µM] | activation [11] -0.761% [at 7.02 µM] | activity, negative = inhibition [18] 4.81% [at 5.58 µM] | activation [12] 0.4% [at 6.97 µM] | activation [13] -0.0414% [at 8.39 µM] | activity change, negative = inhibition [14] 0.931% [at 8.39 µM] | activity change, negative = inhibition [15] -3.89% [at 8.39 µM] | activation [19] 3.94% [at 8.39 µM] | activation [16] -11.7% [at 8.39 µM] | activity change, negative = inhibition [20] -1.11% [at 8.38 µM]

CN(C)CCc1c[nH]c2ccc(CS(=O)(=O)N3CCCC3)cc12
active: Potency [11] 10.7 µM
inactive: Potency [1] | Potency [2] | Potency [3] | Potency [5] | Potency [6] | Potency [7] | Potency [17] | Potency [8] | Potency [9] | Potency [18] | Potency [12] | Potency [13] | Potency [14] | Potency [15] | Potency [19] | Potency [16] | Potency [20]

OC1(c2ccc(Cl)c(C(F)(F)F)c2)CCN(CCCC(c2ccc(F)cc2)c2ccc(F)cc2)CC1
inactive: Potency [2] | Potency [3] | outcome [4] | Potency [6] | Potency [7] | Potency [17] | Potency [11] | Potency [12] | Potency [16]
active: Potency [1] 6.68 µM | Potency [8] 11.2 µM | Potency [15] 26.6 µM | Potency [20] 0.119 µM

CCCCC(CC)CN (stereo not given)
inactive: Potency [1] | Potency [2] | Potency [3] | Potency [5] | Potency [6] | Potency [7] | Potency [17] | Potency [8] | Potency [9] | Potency [10] | Potency [11] | Potency [12] | Potency [13] | Potency [14] | Potency [15] | Potency [16] | Potency [20]

C=CC(C)(C)O
inactive: Potency [1] | Potency [2] | Potency [3] | Potency [5] | Potency [6] | Potency [7] | Potency [17] | Potency [8] | Potency [9] | Potency [10] | Potency [11] | Potency [18] | Potency [12] | Potency [13] | Potency [15] | Potency [16] | Potency [20]

CCCCC(=O)O[C@]1(C(=O)CO)[C@H](C)C[C@H]2[C@@H]3CCC4=CC(=O)C=C[C@]4(C)[C@@]3(F)[C@@H](O)C[C@@]21C
inactive: Potency [1] | Potency [2] | Potency [3] | Potency [5] | Potency [6] | Potency [7] | Potency [17] | Potency [8] | Potency [9] | Potency [11] | Potency [18] | Potency [12] | Potency [13] | Potency [14] | Potency [15] | Potency [16] | Potency [20]

CO[Si](CCC1CCC2OC2C1)(OC)OC (stereo not given)
inactive: Potency [1] | Potency [2] | Potency [3] | Potency [5] | Potency [6] | Potency [7] | Potency [17] | Potency [8] | Potency [9] | Potency [10] | Potency [11] | Potency [18] | Potency [12] | Potency [13] | Potency [14] | Potency [15] | Potency [20]

O=c1[nH]c(=O)c2[nH]c(=O)[nH]c2[nH]1
inactive: activity change, negative = cytotoxicity [1] 13.3% [at 8.39 µM] | activity, positive = activation [2] 2.42% [at 8.39 µM] | activity change [3] -0.425% [at 5.22 µM, active compounds read high] | activation [5] -6.75% [at 5.99 µM] | activation [6] 1.18% [at 5.99 µM] | activity change, negative = cytotoxicity [7] -5.03% [at 5.99 µM] | activity change, negative = cytotoxicity [17] -22.6% [at 5.99 µM] | activity change, negative = cytotoxicity [8] -12.2% [at 5.99 µM] | activation [9] 1.49% [at 5.99 µM] | activation [11] -9.75% [at 7.02 µM] | activity, negative = inhibition [18] 3.65% [at 5.58 µM] | activation [12] -0.246% [at 6.97 µM] | activation [13] 1.51% [at 8.39 µM] | activity change, negative = inhibition [14] -5.1% [at 8.39 µM] | activity change, negative = inhibition [15] -4.56% [at 8.39 µM] | activation [19] 11.5% [at 8.39 µM] | activation [16] 0.309% [at 8.39 µM] | activity change, negative = inhibition [20] -2.53% [at 8.38 µM]

Cc1ccc(=O)n(-c2ccccc2)c1
inactive: Potency [1] | Potency [2] | Potency [3] | Potency [5] | Potency [6] | Potency [7] | Potency [17] | Potency [8] | Potency [9] | Potency [11] | Potency [18] | Potency [12] | Potency [13] | Potency [14] | Potency [15] | Potency [16] | Potency [20]

NC(=O)NS(=O)(=O)c1ccc(N)cc1
inactive: Potency [1] | Potency [2] | Potency [3] | outcome [4] | Potency [6] | Potency [7] | Potency [17] | Potency [8] | Potency [11] | Potency [18] | Potency [12] | Potency [14] | Potency [15] | Potency [19] | Potency [16] | Potency [20]
